# In PubChem BioAssay AID1159580 (chemical genetic matrix, 2015):
# Where “and” joins values, the source holds several entries; their conditions need not be identical. Equal values may be shown once. Among all 5,500 compounds or so, about 2,000 (36%) were called active. Not shown: some 18% with an inconclusive outcome. The list shows a part of the results. Unmarked numbers belong to inactive results. No stated cut-off is given here; in the data, active means normalized growth mostly below about 0.91 (no sharp cut-off); inconclusive means no clear call, values can overlap the other calls; inactive means mostly above about 0.92.
# Test: chemical genetic growth profiling, strain panel (AID 1159580);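 further: tested at 20 µM; growth read once vehicle control cultures reached saturation at 30 °C; 1 = growth at the plate median or of vehicle wells; lower values mean less growth of the strain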
# Conditions: growth OD
# [1] = S. cerevisiae deletion strains, locus YAL013W, strain DEP1, hits give low values
# [2] = S. cerevisiae deletion strains, locus YBR229C, strain ROT2, hits give low values
# [3] = S. cerevisiae deletion strains, locus YDL101C, strain DUN1, hits give low values
# [4] = S. cerevisiae deletion strains, locus YDL134C, strain PPH21, hits give low values
# [5] = S. cerevisiae deletion strains, locus YDR150W, strain NUM1, hits give low values
# [6] = S. cerevisiae deletion strains, locus YGR078C, strain PAC10, hits give low values
# [7] = S. cerevisiae deletion strains, locus YGR229C, strain SMI1, hits give low values
# [8] = S. cerevisiae deletion strains, locus YHR030C, strain SLT2, hits give low values
# [9] = S. cerevisiae deletion strains, locus YJR043C, strain POL32, hits give low values
# [10] = S. cerevisiae deletion strains, locus YJR075W, strain HOC1, hits give low values
# [11] = S. cerevisiae deletion strains, locus YKL190W, strain CNB1, hits give low values
# [12] = S. cerevisiae deletion strains, locus YLR039C, strain RIC1, hits give low values
# [13] = S. cerevisiae deletion strains, locus YLR262C, strain YPT6, hits give low values
# [14] = S. cerevisiae deletion strains, locus YMR263W, strain SAP30, hits give low values
# [15] = S. cerevisiae deletion strains, locus YNL153C, strain GIM3, hits give low values
# [16] = S. cerevisiae deletion strains, locus YNL322C, strain KRE1, hits give low values
# [17] = S. cerevisiae deletion strains, locus YOL006C, strain TOP1, hits give low values
# [18] = S. cerevisiae deletion strains, locus YPL055C, strain LGE1, hits give low values
# [19] = S. cerevisiae deletion strains, locus YPL241C, strain CIN2, hits give low values
# [20] = S. cerevisiae strains, strain wild type, hits give low values
structure (smiles),measurement,setting,value
O=C(O)c1cc(C(F)(F)F)ccc1F,normalized growth,[1],0.999
same,normalized growth,[2],0.982
same,normalized growth,[3],0.961
same,normalized growth,[4],0.989
same,normalized growth,[5],1
same,normalized growth,"S. cerevisiae deletion strains, locus YEL061C, strain CIN8, hits give low values",0.997
same,normalized growth,[6],0.975
same,normalized growth,[7],1
same,normalized growth,[8],0.964
same,normalized growth,"S. cerevisiae deletion strains, locus YHR087W, strain rtc3, hits give low values",0.973
same,normalized growth,"S. cerevisiae deletion strains, locus YJL187C, strain SWE1, hits give low values",0.998
same,normalized growth,[9],0.995
same,normalized growth,[10],1
same,normalized growth,[11],1
same,normalized growth,[12],0.991
same,normalized growth,"S. cerevisiae deletion strains, locus YLR058C, strain SHM2 (second series), hits give low values",0.983
same,normalized growth,"S. cerevisiae deletion strains, locus YLR085C, strain ARP6, hits give low values",1.02
same,normalized growth,[13],0.979
same,normalized growth,"S. cerevisiae deletion strains, locus YML094W, strain GIM5, hits give low values",0.916
same,normalized growth,"S. cerevisiae deletion strains, locus YMR219W, strain ESC1, hits give low values",0.999
same,normalized growth,[14],1.01
same,normalized growth,[15],1.02
same,normalized growth,"S. cerevisiae deletion strains, locus YNL298W, strain CLA4 (second series), hits give low values",0.996
same,normalized growth,[16],0.99
same,normalized growth,"S. cerevisiae deletion strains, locus YNR030W, strain Alg12, hits give low values",0.982
same,normalized growth,[17],0.987
same,normalized growth,[18],1.01
same,normalized growth,[19],0.929
same,normalized growth,"S. cerevisiae deletion strains, locus YPR135W, strain CTF4, hits give low values",0.905
same,normalized growth,[20],0.979
NCCCC(N)(C(=O)O)C(F)F (stereo not drawn),normalized growth,"S. cerevisiae deletion strains, locus YAL040C, strain CLN3, hits give low values",0.996
same,normalized growth,"S. cerevisiae deletion strains, locus YCL061C, strain MRC1 (second series), hits give low values",1
same,normalized growth,"S. cerevisiae deletion strains, locus YDR363W, strain ESC2, hits give low values",0.981
same,normalized growth,"S. cerevisiae deletion strains, locus YER002W, strain NOP16, hits give low values",0.996
same,normalized growth,[6],1.01
same,normalized growth,[14],0.994
same,normalized growth,[15],1.02
same,normalized growth,"S. cerevisiae deletion strains, locus YNL175C, strain NOP13, hits give low values",1
same,normalized growth,"S. cerevisiae deletion strains, locus YNL197C, strain WHI3, hits give low values",0.983
same,normalized growth,"S. cerevisiae deletion strains, locus YNL224C, strain SQS1, hits give low values",1.01
same,normalized growth,[16],0.986
same,normalized growth,"S. cerevisiae deletion strains, locus YOR083W, strain WHI5 (second series), hits give low values",1.01
same,normalized growth,[19],1
OCC(S)CS (stereo not drawn),normalized growth,[1],0.987
same,normalized growth,"S. cerevisiae deletion strains, locus YBR021W, strain FUR4, hits give low values",0.999
same,normalized growth,[2],0.96
same,normalized growth,"S. cerevisiae deletion strains, locus YCL029C, strain bik1, hits give low values",0.983
same,normalized growth,"S. cerevisiae deletion strains, locus YDL035C, strain GPR1, hits give low values",0.979
same,normalized growth,"S. cerevisiae deletion strains, locus YDL074C, strain BRE1, hits give low values",0.963
same,normalized growth,[3],0.985
same,normalized growth,[4],0.976
same,normalized growth,"S. cerevisiae deletion strains, locus YDL185W, strain tfp1, hits give low values",0.935
same,normalized growth,"S. cerevisiae deletion strains, locus YDL192W, strain arf1, hits give low values",0.964
same,normalized growth,"S. cerevisiae deletion strains, locus YDR101C, strain arx1, hits give low values",0.978
same,normalized growth,[5],0.981
same,normalized growth,"S. cerevisiae deletion strains, locus YDR162C, strain NBP2, hits give low values",0.966
same,normalized growth,"S. cerevisiae deletion strains, locus YDR318W, strain mcm21, hits give low values",1
same,normalized growth,"S. cerevisiae deletion strains, locus YDR388W, hits give low values",0.982
same,normalized growth,"S. cerevisiae deletion strains, locus YDR502C, strain sam2, hits give low values",0.974
same,normalized growth,"S. cerevisiae deletion strains, locus YER110C, hits give low values",0.983
same,normalized growth,"S. cerevisiae deletion strains, locus YER155C, strain BEM2, hits give low values",0.999
same,normalized growth,"S. cerevisiae deletion strains, locus YER167W, strain BCK2, hits give low values",1.02
same,normalized growth,"S. cerevisiae deletion strains, locus YGL078C, strain dbp3, hits give low values",0.992
same,normalized growth,"S. cerevisiae deletion strains, locus YGL086W, strain mad1, hits give low values",1.01
same,normalized growth,"S. cerevisiae deletion strains, locus YGL248W, strain PDE1, hits give low values",0.972
same,normalized growth,[6],0.972
same,normalized growth,"S. cerevisiae deletion strains, locus YGR135W, strain pre9, hits give low values",0.962
same,normalized growth,[7],0.986
same,normalized growth,"S. cerevisiae deletion strains, locus YGR252W, strain gcn5, hits give low values",0.949
same,normalized growth,[8],1.01 and 0.959
same,normalized growth,"S. cerevisiae deletion strains, locus YHR079C, strain IRE1 (second series), hits give low values",1.01
same,normalized growth,"S. cerevisiae deletion strains, locus YHR079C, strain IRE1, hits give low values",0.931
same,normalized growth,"S. cerevisiae deletion strains, locus YHR094C, strain hxt1, hits give low values",0.98
same,normalized growth,"S. cerevisiae deletion strains, locus YHR129C, strain ARP1, hits give low values",1
same,normalized growth,"S. cerevisiae deletion strains, locus YHR200W, strain rpn10, hits give low values",0.974
same,normalized growth,"S. cerevisiae deletion strains, locus YIL066C, strain RNR3, hits give low values",0.967
same,normalized growth,"S. cerevisiae deletion strains, locus YIL073C, strain SPO22, hits give low values",1.03
same,normalized growth,"S. cerevisiae deletion strains, locus YIL125W, strain kgd1, hits give low values",0.966
same,normalized growth,"S. cerevisiae deletion strains, locus YIR030C, strain dcg1, hits give low values",0.989
same,normalized growth,"S. cerevisiae deletion strains, locus YJL095W, strain BCK1, hits give low values",1.01 and 0.978
same,normalized growth,"S. cerevisiae deletion strains, locus YJL134W, strain LCB3, hits give low values",0.994
same,normalized growth,"S. cerevisiae deletion strains, locus YJL168C, strain set2, hits give low values",0.984
same,normalized growth,"S. cerevisiae deletion strains, locus YJL187C, strain SWE1 (second series), hits give low values",0.973
same,normalized growth,[9],1.3 [resistant] (active)
same,normalized growth,"S. cerevisiae deletion strains, locus YJR066W, strain TOR1, hits give low values",0.933
same,normalized growth,[10],0.974
same,normalized growth,"S. cerevisiae deletion strains, locus YKL009W, strain mrt4, hits give low values",1
same,normalized growth,"S. cerevisiae deletion strains, locus YKL068W, hits give low values",0.984
same,normalized growth,"S. cerevisiae deletion strains, locus YKL085W, strain MDH1 (second series), hits give low values",1.04
same,normalized growth,"S. cerevisiae deletion strains, locus YKL085W, strain MDH1, hits give low values",1.04
same,normalized growth,[11],0.985
same,normalized growth,"S. cerevisiae deletion strains, locus YKR001C, strain vps1, hits give low values",0.978
same,normalized growth,[12],1
same,normalized growth,"S. cerevisiae deletion strains, locus YLR058C, strain SHM2, hits give low values",0.984
same,normalized growth,"S. cerevisiae deletion strains, locus YLR102C, strain apc9, hits give low values",0.979
same,normalized growth,"S. cerevisiae deletion strains, locus YLR113W, strain HOG1, hits give low values",1.02
same,normalized growth,[13],0.996
same,normalized growth,"S. cerevisiae deletion strains, locus YLR268W, strain sec22, hits give low values",0.955
same,normalized growth,"S. cerevisiae deletion strains, locus YLR330W, strain CHS5, hits give low values",1.01
same,normalized growth,"S. cerevisiae deletion strains, locus YLR342W, strain FKS1 (second series), hits give low values",1.01
same,normalized growth,"S. cerevisiae deletion strains, locus YLR371W, strain rom2, hits give low values",0.986
same,normalized growth,"S. cerevisiae deletion strains, locus YLR418C, strain cdc73, hits give low values",0.941
same,normalized growth,"S. cerevisiae deletion strains, locus YML016C, strain PPZ1, hits give low values",1
same,normalized growth,"S. cerevisiae deletion strains, locus YML032C, strain rad52, hits give low values",0.973
same,normalized growth,"S. cerevisiae deletion strains, locus YML124C, strain tub3, hits give low values",0.989
same,normalized growth,"S. cerevisiae deletion strains, locus YMR078C, strain ctf18, hits give low values",0.995
same,normalized growth,"S. cerevisiae deletion strains, locus YMR223W, strain ubp8, hits give low values",0.999
same,normalized growth,[14],0.974
same,normalized growth,"S. cerevisiae deletion strains, locus YMR307W, strain GAS1, hits give low values",1.08
same,normalized growth,"S. cerevisiae deletion strains, locus YNL067W, strain RPL9B, hits give low values",0.964
same,normalized growth,"S. cerevisiae deletion strains, locus YNL128W, strain TEP1, hits give low values",0.974
same,normalized growth,[15],0.973
same,normalized growth,"S. cerevisiae deletion strains, locus YNL183C, strain NPR1, hits give low values",0.97
same,normalized growth,"S. cerevisiae deletion strains, locus YNL233W, strain BNI4, hits give low values",1
same,normalized growth,"S. cerevisiae deletion strains, locus YNL250W, strain rad50, hits give low values",0.973
same,normalized growth,"S. cerevisiae deletion strains, locus YNL271C, strain bni1, hits give low values",0.988
same,normalized growth,"S. cerevisiae deletion strains, locus YNL298W, strain CLA4, hits give low values",0.978
same,normalized growth,"S. cerevisiae deletion strains, locus YNL307C, strain MCK1, hits give low values",0.998
same,normalized growth,[16],0.978
same,normalized growth,"S. cerevisiae deletion strains, locus YNR052C, strain pop2, hits give low values",0.987
same,normalized growth,[17],0.849
same,normalized growth,"S. cerevisiae deletion strains, locus YOL012C, strain htz1",0.787
same,normalized growth,"S. cerevisiae deletion strains, locus YOL147C, strain pex11, hits give low values",0.987
same,normalized growth,"S. cerevisiae deletion strains, locus YOR061W, strain CKA2, hits give low values",0.969
same,normalized growth,"S. cerevisiae deletion strains, locus YOR069W, strain VPS5, hits give low values",1.14 [resistant] (active)
same,normalized growth,"S. cerevisiae deletion strains, locus YOR136W, strain idh2, hits give low values",0.992
same,normalized growth,"S. cerevisiae deletion strains, locus YOR144C, strain elg1, hits give low values",0.976
same,normalized growth,"S. cerevisiae deletion strains, locus YOR184W, strain ser1, hits give low values",0.996
same,normalized growth,"S. cerevisiae deletion strains, locus YOR231W, strain MKK1, hits give low values",0.921
same,normalized growth,"S. cerevisiae deletion strains, locus YOR316C, strain cot1, hits give low values",0.979
same,normalized growth,[18],0.955
same,normalized growth,"S. cerevisiae deletion strains, locus YPL256C, strain CLN2, hits give low values",1.01
same,normalized growth,"S. cerevisiae deletion strains, locus YPR119W, strain clb2, hits give low values",0.994
same,normalized growth,"S. cerevisiae deletion strains, locus YPR141C, strain kar3, hits give low values",0.967
same,normalized growth,"S. cerevisiae deletion strains, locus YPR163C, strain tif3, hits give low values",0.988
same,normalized growth,"S. cerevisiae deletion strains, locus YPR167C, strain met16, hits give low values",0.968
same,normalized growth,"S. cerevisiae deletion strains, strain wtn01, hits give low values",0.961
same,normalized growth,[20],0.99
